In all, about 110,000 compounds were measured (“z-score”: median about -0.1, highest 2% from about 2 on). This excerpt belongs to a sample that is enriched for the highest values. Active and inactive are the calls of the source.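 Rule for the calls: active = z-score in the third read window above 3 or below -3; inactive = the rest.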

This test deals with Metabotropic glutamate receptor 8 (Rattus norvegicus) (UniProt P70579). The test can be described thus: mGluR8 Gi/Go-coupled signaling modulation – cell-based, rat, thallium flux, HTS, primary screen (AID 488969). To be noted: HEK293 rat mGluR8, GIRK (G protein-gated inwardly rectifying potassium channel) thallium flux, FluoZin2; at 10 µM; stronger effect = higher value; submaximal glutamate (EC20) added with thallium.
Sequence of Metabotropic glutamate receptor 8 (Rattus norvegicus) (P70579 whole entry, looked up): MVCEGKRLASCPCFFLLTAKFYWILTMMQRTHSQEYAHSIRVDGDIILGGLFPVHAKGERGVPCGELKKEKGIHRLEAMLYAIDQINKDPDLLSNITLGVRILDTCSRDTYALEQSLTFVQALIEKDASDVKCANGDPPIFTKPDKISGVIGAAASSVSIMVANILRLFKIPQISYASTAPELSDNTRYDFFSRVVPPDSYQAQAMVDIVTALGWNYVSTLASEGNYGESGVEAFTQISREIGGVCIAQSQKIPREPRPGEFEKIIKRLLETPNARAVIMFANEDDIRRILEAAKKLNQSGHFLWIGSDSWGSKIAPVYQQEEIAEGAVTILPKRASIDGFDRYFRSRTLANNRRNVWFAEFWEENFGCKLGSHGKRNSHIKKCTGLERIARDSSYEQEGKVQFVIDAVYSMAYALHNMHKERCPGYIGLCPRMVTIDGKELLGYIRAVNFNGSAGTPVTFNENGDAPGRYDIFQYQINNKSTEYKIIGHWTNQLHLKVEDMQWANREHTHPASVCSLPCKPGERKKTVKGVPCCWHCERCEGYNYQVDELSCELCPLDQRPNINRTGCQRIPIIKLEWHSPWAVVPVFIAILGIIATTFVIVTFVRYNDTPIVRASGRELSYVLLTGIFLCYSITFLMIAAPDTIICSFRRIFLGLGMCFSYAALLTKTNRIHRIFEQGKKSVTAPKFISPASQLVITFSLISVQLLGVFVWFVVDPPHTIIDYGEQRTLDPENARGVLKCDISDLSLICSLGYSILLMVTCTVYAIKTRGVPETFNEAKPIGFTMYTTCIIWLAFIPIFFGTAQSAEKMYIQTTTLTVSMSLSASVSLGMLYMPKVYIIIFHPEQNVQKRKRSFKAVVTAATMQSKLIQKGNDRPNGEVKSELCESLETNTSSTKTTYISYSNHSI
Turning to `CCc1cc2c(NCc3ccco3)ncnc2s1`, the z-score is -0.444.

In turn, `CN(C)c1ccc(/C=N\NC(=S)SCN2C(=O)C3CCC(C)(C2=O)C3(C)C)cc1` (stereo not drawn) came in with a z-score of 1.74. For `N#CCCn1cc(C(CC(=O)c2ccccc2)C(=O)O)c2ccccc21` (stereo not drawn) the value was -0.0596. Then `CCNCCOC(c1ccccc1)c1ccccc1`, with 0.455; and `O=C(NCc1ccccn1)c1ccc(CNS(=O)(=O)c2ccc(F)cc2)cc1`, with -0.111. For `Cc1noc(/C=C/N(C)C)c1S(=O)(=O)N(C)CC(=O)NC1CCCCC1` the value was 2.18. Regarding `COc1ccc(N2C(=O)CC(c3ccc(OC(C)C)cc3)C2=O)cc1` (stereo not drawn), the z-score is -0.209. Compound `COC(=O)c1c(NC(=O)CN2CCN(S(=O)(=O)c3ccccc3)CC2)sc2c1CCC(C)C2` (stereo not drawn) displayed a z-score of -0.486. For `CCOC(=O)CSC1=Nc2ccccc2C2=NC(CC(=O)NCc3cccs3)C(=O)N12` (stereo not drawn) the value was 0.253. For `COC(=O)c1sccc1NC(=O)CSc1cccc(Cl)c1Cl` the value was -0.0544; for `Cc1cc(C(F)F)n2ncc(C(=O)NCCc3ccc(Cl)cc3)c2n1`, -0.612; for `CCC(C)(C)NC(=O)CN(Cc1cccs1)C(=O)CNS(=O)(=O)c1ccc(C)cc1`, 0.191. Compound `Cc1ccccc1C(=O)NC(C(=O)Nc1nc2c(s1)CCCC2)C(C)C` (stereo not drawn) yielded a z-score of -0.323. Compound `Cc1nc2cc(NC(=O)N3c4ccccc4CC3C)ccc2n1C` (stereo not drawn) registered a z-score of -0.544. For `CC1(C)Cc2c(ccc3ccccc23)C(NNC(=O)c2cccnc2)=N1` the value was 0.408; for `CN(C)C(=O)COc1ccc2cc(-c3ccccc3)c(=O)oc2c1`, 2.32; for `CCOc1ccc(NC(=O)CN2CCN(CC(=O)Nc3ccc(F)c(F)c3)CC2)cc1`, -0.0841.

As for `COc1ccc(-c2cc(-c3ccccc3)c(C#N)c(SCC(=O)Nc3ncc(C)s3)n2)cc1`, the z-score is -0.161. Compound `CCCCNC(=S)N(C)/N=C/c1ccc(OCC(=O)Nc2c(C)cc(C)cc2C)c(OC)c1` displayed a z-score of 0.00502. For `O=C(CN1CCCC1)Nc1ccc(Oc2ccc(NC(=O)CN3CCCC3)cc2)cc1`, the z-score was found to be 2.7.

Regarding `CCOc1ccc2ccccc2c1/C=N/NC(=O)CNC(=O)Cc1ccccc1`, the z-score was -0.191. Then `CCCCSCCCNC(=O)Nc1cccc(OC)c1`, with -0.211; and `COc1nc(NCc2ccco2)nc(NC2CCCCC2)n1`, with -0.224. Then `Nc1[nH]c(=S)[nH]c(=O)c1-c1ccccc1`, with 2.2; and `CCN(CC)S(=O)(=O)c1cccc(-c2nnc(SC(C)C(N)=O)n2CCc2ccccc2)c1` (stereo not drawn), with -0.152; and `CCOC(=O)/C(=N\Nc1ccc(OC)cc1)c1csc(Nc2ccccc2)n1`, with 0.551. For `CCCCCCC1CC(CSC(=N)N)OC1=O` (stereo not drawn) the value was 0.116; for `COc1cc(/C=C(\C#N)C(=O)Nc2cccnc2)ccc1OC(C)C`, 2.99. For `Cc1ccc(OCC(=O)NNC(=O)C(=O)NC(C)(C)C)cc1`, the z-score turned out to be 2.61.

Regarding `CS(=O)(=O)N(CC(=O)Nc1ccccc1)Cc1ccc(Cl)cc1`, the z-score was 0.264.

Turning to `Cc1ccc(S(=O)(=O)N2CCOCC2)cc1NC(=O)Cn1ccsc1=N`, the z-score is 0.262. Then `O=C(Cn1nnc(-c2ccccc2-n2cnnn2)n1)N1CCCCC1`, with 0.026; and `COc1ccc(/C=C2\CCOC2=O)cc1`, with 0.296; and `CCN(CC)S(=O)(=O)c1ccc(NC(=O)C2CCCO2)cc1` (stereo not drawn), with -0.205. For `CN1C2C=C3C(C#N)=C(N)C(C#N)(C#N)[C@@H](c4cccs4)C3C1CC2` (stereo partly drawn) the value was 2.54; for `COC(=O)C1CCCN1C(=O)c1cccs1` (stereo not drawn), 5.05 (active). Then `O=C(NNC(=S)NC(=O)c1cccnc1)c1ccc(Cl)cc1`, with 0.171.

As to `COc1cccc(NC(=O)C2CCN(Cc3cnn(-c4ccccc4)c3-n3cccc3)CC2)c1`, the z-score was -0.463.

For `COc1ccc([C@@H]2Sc3cc(OC)ccc3N(CCN(C(C)C)C(C)C)C(=O)[C@H]2OC(C)=O)cc1`, the z-score is 2.62. In the case of `CCn1c(=O)n(Cc2ccco2)c(=N)c2c3c(sc21)COC(C)(C)C3`, the z-score is -0.025. Then `CCOC(=O)C1=C(C)NC(C)=C(C(=O)OCC)C1c1ccc(O)cc1`, with -0.238.

Consider `CCOC(=O)N1CCN(c2c(F)cc3[nH]c(=S)[nH]c3c2Br)CC1`, for which the z-score is 6.26 (active). For `CCOC(=O)c1c(-c2ccc(C)o2)csc1NC(=S)NC(=O)N(C)C` the value was 13.6 (active); for `CCn1cc(Br)c(C(=O)Nc2cccc(Cl)c2)n1`, -0.412; for `CCCCCn1c(=N)n(CC(O)COc2ccccc2OC)c2ccccc21` (stereo not drawn), -1.11. Then `O=C(NCc1ccccc1F)c1cccs1`, with -0.158.

Turning to `Cc1nc(NC(=O)C2CC2)sc1C(=O)N(C)C`, the z-score is -0.405. With `CCOC(=O)C(CC)(CC)/C(C)=N/NC(=O)CC#N`, the z-score was found to be 0.316. As for `Cc1c(Cl)cccc1-n1ccnc1SCC(=O)O`, the z-score was -0.317. The compound `CC(C)NC(=O)C1CCN(C(=O)C(C(=O)c2ccccc2)n2cc(Cl)ccc2=O)CC1` (stereo not drawn) registered a z-score of 0.609. For `Oc1csc(Cc2nc(-c3ccc4ccccc4c3)cs2)n1` the value was -0.78; for `CC1CN(C(=S)NC(=O)c2ccc([N+](=O)[O-])cc2)CC(C)O1` (stereo not drawn), 0.605; for `CCNC(=S)NNC(=O)c1csc(C(C)C)c1`, -0.354. For `CCC(=O)N1CCc2cc(S(=O)(=O)CCC(=O)NCCc3ccccc3)ccc21` the value was -0.24; for `CC(C)(C)/C(O)=C/c1nc2ccccc2[nH]c1=O`, -0.317. The compound `Oc1ccc(/C=N/N=C(c2ccccc2)c2ccccc2)c(O)c1O` showed a z-score of -0.213.

As for `Cc1c(C(C)(C)C)c(C=S)n2ccccc12`, the z-score was -0.503. Then `O=c1c2ccccc2c(C=NCc2ccccn2)c(O)n1-c1ccccc1`, with 9.73 (active). For `COc1ccc(CCNC(=O)c2c(-c3ccccc3Cl)noc2C)cc1` the value was 0.099; for `COc1ccccc1NC(=O)CNS(=O)(=O)c1ccccc1`, -0.239; for `CCc1nnc(NC(=O)CSc2nc(-c3ccccc3)cc(-c3ccc(F)cc3)c2C#N)s1`, -0.163.

Compound `O=C(NS(=O)(=O)c1ccccc1)c1ccccc1O` registered a z-score of 0.0922. Compound `CC(=O)c1cccc(NC(=O)C2CC(c3ccc(F)cc3)=NO2)c1` (stereo not drawn) registered a z-score of -0.0875. For `CCCCC1CC(CSC(=N)N)OC1=O` (stereo not drawn) the value was 0.732.

The compound `O=C(Cn1nnc(-c2ccccc2)n1)NCc1ccco1` yielded a z-score of 0.185. For `O=C(CSc1ccsc1[N+](=O)[O-])N1CCN(c2ccccc2)CC1`, the z-score is -0.247.

`CC(C)(C)OC(=O)NCCc1nnc(SCC(N)=O)o1`: the z-score was -0.0953. In turn, `Cc1ccc(Oc2c(C=O)c3ccccc3n2C)cc1` had a z-score of -0.989. Then `COc1cc(/C=N/NC(=O)C(=O)Nc2ccccn2)ccc1O`, with -0.198. Compound `O=C(Nc1ccc2oc(-c3ccncc3)nc2c1)c1cccs1` returned a z-score of -1.18. For `S=c1[nH]nc(-c2ccco2)n1/N=C/c1ccc(Cl)cc1Cl` the value was 6.87 (active); for `O=C(Cn1[nH]c(=O)c2ccccc2c1=O)NCc1cccnc1`, -0.377. As to `Cc1cccc(NC(=O)CSc2nnc([C@@H]3CCCN3C(=O)OC(C)(C)C)o2)c1C`, the z-score is 1.54. `Cc1cc(NC(=O)CSc2nnc(-c3ccco3)o2)no1` came in with a z-score of 0.184.

In turn, `Cc1ccc(N=Nc2c(C)[nH]n(C(N)=S)c2=O)cc1C` gave a z-score of -0.217. Then `CCN(CC)C(=O)C1CC(=O)OC12CCCCC2` (stereo not drawn), with -0.477; and `O=C(CCCn1c(=S)[nH]c2ccccc2c1=O)NC1CCCCC1`, with 0.0447; and `O=C(O)CC1C(=O)NCCN1Cc1ccc(F)c(F)c1` (stereo not drawn), with -0.183. Take `O=C(CSc1nncs1)NCc1ccc2c(c1)OCO2`: the z-score was -0.652. For `CC(C)(C)NC(=O)COC(=O)/C=C/c1ccc(F)cc1` the value was -0.0768. On to `COc1ccccc1-n1c(=O)[nH]c2c(C(N)=O)nc(C3CCCCC3)nc21`, for which the z-score was -0.356. Consider `CCOC(=O)Cn1c(C)cc(=O)c2cccc(C)c21`, for which the z-score is -0.0778. Then `CCn1c(=O)c(C(=O)NCCc2ccccc2)c(O)c2ccccc21`, with 0.613; and `Cc1cc(Nc2ccc3c(c2)OCCO3)c2ccccc2n1`, with 0.143. For `Cc1cc(NC(=O)CSc2nc3ccsc3c(=O)n2NC(=O)c2ccccc2)no1` the value was 3.32 (active).

On to `COc1cc(C)ccc1OCCCON1C(=O)CCC1=O`, for which the z-score was 0.122. Take `O=C(CN1CCc2ccccc21)NC(=O)NCc1ccco1`: the z-score is 0.562. In the case of `CCN(CC)CCNC(=O)c1c(C)n(-c2ccccc2)c2cc(Br)c(OC)cc12`, the z-score was determined as 2.84.

The compound `CCn1cc(C2=NOC(C(=O)Nc3ccccc3C(=O)OC)C2)c(C)n1` (stereo not drawn) gave a z-score of -0.574. Then `COc1c(C)cccc1C(=O)Nc1cc(-c2nn3c(C)nnc3s2)ccc1C`, with -1.6; and `CN(C)S(=O)(=O)c1cccc(NC(=O)Cc2ccc(Cl)cc2)c1`, with 4.58 (active); and `CC1CCN(CCCNC(=O)c2ccc3c(=O)n(CCc4ccccc4)c(=O)[nH]c3c2)CC1`, with 4.09 (active). Regarding `CCn1c(-c2csc3c2CCC(C)C3)n[nH]c1=S` (stereo not drawn), the z-score amounted to 1.49. `O=C(CCCn1c(=S)[nH]c2ccccc2c1=O)N1CCCCC1` had a z-score of 1.44. For `CCCC(C)NC(=O)c1ccc2[nH]c3c(c2c1)CC(C)CC3` (stereo not drawn) the value was -0.815; for `CC1CCCN(S(=O)(=O)c2ccc(C(=O)Nc3ccccc3-c3nc4ccccc4[nH]3)cc2)C1` (stereo not drawn), -0.205. For `O=C(CSc1nc2ccc(Cl)cc2[nH]1)Nc1ccc2c(c1)CCC2` the value was 3.89 (active); for `Cc1ccc(Oc2ncnc3sccc23)cc1`, 0.102; for `COc1ccc2nc(SCC(=O)O)nc(C)c2c1`, -0.216. For `O=C(NCc1ccccn1)c1cc(-c2ccccc2)nc2ccccc12` the value was -0.314; for `CC1(C)C(=O)OC(c2cccn2-c2ccc([N+](=O)[O-])cc2)C(C)(C)C1=O` (stereo not drawn), -0.471. The compound `CC(=O)C(C)Oc1ccc2c3c(c(=O)oc2c1C)CCCC3` (stereo not drawn) had a z-score of -1.13.

`C=CCn1c(=N)c(C(=O)OCC)cc2c(=O)n3cccc(C)c3nc21`: the z-score is -0.017.

For `COc1ccc(CSCC(=O)N/N=C/c2ccccc2OCc2ccccc2)cc1`, the z-score is 1.27.

`O=C(Nc1ccc2c(c1)OCO2)C1CC(c2ccc(Cl)cc2)=NO1` (stereo not drawn): the z-score worked out at -0.0412. Compound `COc1cc(C)c(N)cc1C(C)C` showed a z-score of 2.12. For `C=C(C)CNC(=S)N/N=C1\CCCCc2ccccc21` the value was 3.15 (active); for `CSc1ccccc1C(=O)Nc1cccc(C(C)=O)c1`, 3.03 (active); for `COc1ccccc1NC(=O)CSc1ccc2nnc(-c3cccnc3)n2n1`, -0.277.

For `COc1ccc(CC(=O)N/N=C/c2cccn2-c2ccc([N+](=O)[O-])cc2)cc1OC`, the z-score was -0.892. `O=C(Nc1ccc2c3c(cccc13)CC2)c1ccco1` gave a z-score of 0.0277. For `COc1cc(OC)nc(NC(=O)CSc2nc3ccccc3o2)n1` the value was -0.294.

Take `CCOc1ccc(C(=O)Nc2cc(=O)n(C)c(=O)n2C)cc1`: the z-score was -0.395.

The values are drawn from PubChem BioAssay AID488969 (Vanderbilt High Throughput Screening Facility, 2010).
